# High-throughput results (PubChem BioAssay)
# Gli-Sufu block = Gli-Sufu pathway antagonists, primary screen, luciferase luminescence, Sufu-KO-LIGHT cells, uHTS. 340,000 tested, 0.74% active. inhibition, % at 5 µM. Sufu-KO-LIGHT fibroblasts, Gli luciferase reporter luminescence. AID 588413, 2011;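 active means inhibition above about 55%, limit read from the data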;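 further: 0% = DMSO-treated cells and 100% = wells with medium but no cells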
# SMARCA2 activ = SMARCA2 (BRM) function activators, primary screen, cell-based, luminescence, high throughput; MG213 cells, MMTV-luciferase reporter, dexamethasone, overnight; activation, % at 9.1 µM; 370,000 tested, 1% active; in the data active means activation above about 7.8%;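 further: 0% = vehicle wells and 100% = reference activator wells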
# GAA850 FXN act = FXN promoter activators, primary screen, cell-based, luciferase luminescence, HEK293 lucGAA850 | 360,000 tested, 0.56% active | AID 540364, 2011 | activation, % at 6 µM | HEK293 lucGAA850 FXN promoter luciferase reporter, 24 h; percent of 10 µM SAHA response;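 active means activation above the average of all compounds screened plus 3 SD, cutoff fixed separately per campaign, cut at about 7.5% in these data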;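 further: 0% = DMSO wells and 100% = 10 µM SAHA wells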
# H9c2 protect = cardioprotection against H2O2-induced cell death, primary screen, uHTS, H9c2 cells, ATPLite luminescence; AID 588492, 2011; H9c2 cardiomyocytes, H2O2 injury protection, 2 h; protection from H2O2 cell death, % at 20 µM; 360,000 tested, 0.63% active;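 active means compounds giving at least 50% protection of heart cells from peroxide-induced death in the single-dose screen, raw or plate-pattern-corrected value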;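 further: 0% = DMSO wells with peroxide and 100% = DMSO wells without peroxide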
# GalR3 antagonist = GalR3 antagonists in HEK293 cells, primary screen, cell-based, fluorescence readout | Galanin receptor type 3 (Homo sapiens), O60755 | HEK293 GalR3-CNG cAMP membrane potential fluorescence; galR3 body fused to GalR1 C-terminus | inhibition, % at 3 µM | 360,000 tested, 0.44% active | AID 651719, 2012;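 active means inhibition above the screen-wide average plus 3 SD, cut at about 13% in these data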;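 further: forskolin and galanin both at EC90 stimulate the cells; cAMP rise reported by CNG channel membrane potential dye signal; 0% = forskolin plus galanin with DMSO and 100% = forskolin alone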
# Target sequence (O60755 1-299 limits assumed): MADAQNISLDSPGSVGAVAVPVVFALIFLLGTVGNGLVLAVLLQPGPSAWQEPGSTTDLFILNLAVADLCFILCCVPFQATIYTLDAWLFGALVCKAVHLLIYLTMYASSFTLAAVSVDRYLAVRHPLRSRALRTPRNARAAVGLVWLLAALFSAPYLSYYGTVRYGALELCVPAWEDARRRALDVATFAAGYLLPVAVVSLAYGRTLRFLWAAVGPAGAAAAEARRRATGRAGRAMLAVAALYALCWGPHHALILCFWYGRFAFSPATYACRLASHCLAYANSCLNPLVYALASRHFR
# COUP-TFII inh = NR2F2 transcriptional activity inhibitors, primary screen, cell-based, luciferase reporter, HEK293T, luminescence; AID 686940, 2013; HEK293T NGFI-A luciferase reporter; 370,000 tested, 0.7% active; inhibition, % at 8.6 µM;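 active means inhibition above a per-plate cutoff, mean inhibition of test wells between control levels plus 3 SD, cut at about 38% in these data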;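 further: cells cotransfected with COUP-TFII expression vector driving the NGFI-A reporter; 0% = median of COUP-TF2 test wells and 100% = reporter-only cells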
# Starred values were filed as active, the others as inactive; x = not tested or not shown. Compounds with a hit are over-represented: about 3.4% of the library has one in this group of screens.
SMILES,Gli-Sufu block,SMARCA2 activ,GAA850 FXN act,H9c2 protect,GalR3 antagonist,COUP-TFII inh
COc1ccc(Nc2nc(Nc3ccc(OC)cc3)nc(-n3[nH]c(=O)c(C)c3C)n2)cc1,-25,1,-7,92*,-4,-13
O=C(O)c1cc2c(cc1NC(=O)c1ccccc1OC(F)F)OCCCO2,6,-1,0,-2,-8,14
CC(C)Oc1ccc(CCC(=O)N/N=C/c2ccc3c(c2)OCO3)cc1,17,-2,0,-11,-9,6
CCc1cc2c(nc1CC)CCCN2S(=O)(=O)c1ccc(C#N)cc1,x,6,x,x,-7,17
O=C(CCc1nc2ccccc2c(=O)[nH]1)N1CCN(c2ccccc2Cl)CC1,7,-3,2,64*,-3,12
O=C(CCN1CCN(c2ccccc2)CC1)N/N=C/c1ccccc1O,5,6,-4,55*,1,20
CCc1ccc2[nH]c(=O)c(C3C(C#N)=C(N)Oc4c3ccc3cccnc43)cc2c1 (stereo not drawn),5,-2,-2,64*,-2,8
CCc1ccc(O)c(N=Cc2cccc(C)c2O)c1,-7,-3,1,60*,-8,4
Clc1ccc(Nc2ncnc3ccc(Br)cc23)cc1,6,-4,-8,-3,-4,33
COc1cccc(COC(=O)C2CCN(S(=O)(=O)c3ccc(F)cc3)CC2)c1OC,-16,0,3,-2,4,-4
O=C(NCC1CCN(C(=O)C(=O)c2cc3ccccc3o2)CC1)c1cc(C(F)(F)F)cc(C(F)(F)F)c1,x,-7,x,x,1,3
COc1ccc(OC)c(Cc2nnc(CCC(=O)N3CCN(C4CCCC4)CC3)o2)c1,28,7.8*,2,4,-2,1
O=C(CCc1nc2ccccc2c(=O)[nH]1)N1CCCc2ccccc21,-2,0,0,67*,-3,-6
CC(=O)OCCCNc1cc(Sc2ccc(Cl)cc2)c2nonc2c1[N+](=O)[O-],-13,-2,3,-8,-3,-16
Cc1ccc(N2C(=O)SC(Cc3ccccc3)C2=O)cc1 (stereo not drawn),4,2,2,-2,-2,-9
CC(=O)c1ccc(N2CCN(C(=O)C3CCN(S(=O)(=O)c4ccc5c(c4)CC(C)N5C(C)=O)CC3)CC2)cc1 (stereo not drawn),27,-2,1,-10,-7,-9
CCCCN1CC(=O)N2[C@H](C[C@@]3(C)c4ccccc4N(S(=O)(=O)c4ccccc4)[C@@H]23)C1=O,x,-1,x,x,x,5
CC(C)(C)OC(=O)N1CCC[C@@H]1C(=O)NCc1ccccc1Cl,x,-5,x,x,3,6
O=C1OCCN1C(=O)[C@H]1[C@H](c2ccc([N+](=O)[O-])cc2)C(c2ccccc2)=NN1c1ccc(Br)cc1,1,-6,-1,55*,4,-4
CC(=O)Nc1ccc(NC(=O)c2cc([N+](=O)[O-])cc([N+](=O)[O-])c2)cc1,3,-1,2,5,-4,-10
CCCCC(=O)NC(c1ccc(C(C)C)cc1)c1ccc2cccnc2c1O (stereo not drawn),51,-3,-8,51*,-1,-5
C=CCc1ccccc1OCC(=O)N/N=C/c1ccc(OC(C)=O)cc1OC(C)=O,-7,-2,-2,73*,-3,4
C/C(=N\NC(=O)c1cc(C2CC2)nc2ccccc12)c1ccc(O)cc1O,18,1,-4,51*,-14,7
C=CC[C@@H](CC(=O)NCCO)C(=O)NC[C@H](OC(=O)[C@@H](CC=C)Cc1ccc(F)cc1)c1ccccc1,-4,0,-5,70*,-5,-11
O=C(OCc1cn(Cc2c(F)cccc2F)nn1)N1CCOCC1,x,-1,x,x,x,2
C=CCNC(=S)N/N=C(\C)c1ccccn1,84*,-13,-20,36,-3,11
Cc1ccc(O)c(NC(=O)c2cc(-c3ccccc3)on2)c1,14,7.8*,6,-11,-11,-67
CCOc1ccc(NC(=S)C(C#N)=C2N(C)c3ccccc3N2C)cc1,3,-2,-1,-8,-4,3
